# Screening results: PubChem BioAssay, National Center for Advancing Translational Sciences (NCATS)
# aSyn yeast inh: qHTS of alpha-syn Inhibitors. Yeast expressing alpha-synuclein, growth rescue, BacTiter-Glo, 24 h. actives 0.14% (n = 370,000). Potency, µM (highest dose often 46.1 µM), usual class: activators; also: nearly all actives have a fitted effect of over 65% in size
#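 Readout is rescue of growth in alpha-synuclein-expressing yeast, so inhibitors of toxicity appear as activators. Growth after 24 hr at 30 deg C in galactose medium is quantified by luminescence.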
# TDP-43 yeast inh: qHTS of TDP-43 Inhibitors; Potency, µM (top dose mostly 46.1 µM), usual class: activators; TDP-43 expressing yeast growth rescue, BacTiter-Glo, 24 h; AID 652104, 2013; actives 1.8% (n = 410,000); also: nearly all actives have a fitted effect of over 50% in size
#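 Luminescence from BacTiter-Glo reports growth of TDP-43-expressing yeast after 24 hr at 30 deg C with compound. Cells were raffinose-pregrown to mid-log, then seeded in galactose medium at OD600=0.02.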
# FUS yeast rescue: qHTS for Suppressors of FUS Proteinopathy: Primary screen using FUS-linked yeast assay; S. cerevisiae FUS-expressing, growth rescue, OD600, 24 h; Potency, µM (top dose mostly 76.6 µM), most hits filed as activators; actives 0.24% (n = 390,000); also: nearly all actives have a fitted effect of over 55% in size
#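 Read-out: OD at 600 nm after 24hr at 30C, reporting rescue of FUS-induced yeast toxicity. Cells at OD 0.005 in galactose (2%) minimal medium; compounds tested in a dilution series; CP55940 titration from 92uM final as control.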
# Mito fusion yeast: qHTS Assay for Small Molecule Inhibitors of Mitochondrial Division or Activators of Mitochondrial Fusion; AID 485298, 2010; actives 0.23% (n = 320,000); Potency, µM (doses to about 46.1 µM), actives largely listed as activators; S. cerevisiae fusion-defective mutant growth rescue, CellTiterGlo 48 h; also: nearly all actives have a fitted effect of over 45% in size
#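 Growth-rescue viability read-out: after 48 h at the non-permissive 37C in glycerol/ethanol YPEG, yeast mitochondrial fusion mutants are measured by CellTiterGlo luminescence; compounds (23 nl pinned per well) restoring growth score as division inhibitors or fusion activators.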
# Abeta rescue: qHTS for compounds that reverse cellular toxicity of Amyloid beta (A-beta) peptide in yeast: Primary Screen. yeast expressing A-beta42, growth rescue, OD600, 48 h; response scale: 0% DMSO, 100% iron-clioquinol control. Potency, µM (top dose mostly 46.1 µM), actives largely listed as activators. actives 0.063% (n = 410,000). AID 1347071, 2019; also: nearly all actives have a fitted effect of over 55% in size
#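 Growth rescue measured by 600 nm absorbance after 48 h yeast culture at 30 C with compound. Values normalized between DMSO and an equimolar ferric chloride plus clioquinol control.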
# Numbers stand for hits; i = inactive; ? = inconclusive; nt = no result shown. Only some compounds are listed: those with a hit (about 2.2% of all), similar ones and a draw of the others. Calls follow the shape of the dose curve; as a rule, active = well fitted curve in the direction sought with a large enough effect; inconclusive = small, poorly fitted or top-dose-only effect, or another doubt; inactive = no such curve, though single readings can be large; an effect the other way counts as inactive or inconclusive.
SMILES,aSyn yeast inh,TDP-43 yeast inh,FUS yeast rescue,Mito fusion yeast,Abeta rescue
N#CC1(NC(=O)COc2ccc(S(=O)(=O)N3CCCC3)cc2[N+](=O)[O-])CCCCC1,i,i,i,i,i
Cc1occc1C(=O)N1CCN(c2ccc(Cl)cc2)CC1,i,10µM,i,i,i
COc1ccc(Nc2nc(-c3cccc(OC)c3O)nc3ccccc23)cc1,i,18µM,?,i,i
Cc1ccc(-c2csc(NC(=O)CSc3nc(C)cs3)n2)cc1,i,?,i,i,i
COc1ccc(OC)c(NC(=O)CSc2nnc(-c3ccco3)n2-c2ccccc2)c1,i,i,i,i,i
O=S(=O)(Nc1cccc(-c2ccc3nncn3n2)c1)c1ccc(Cl)s1,i,i,i,i,i
Nc1c(C(=O)c2ccc(Br)s2)oc2ccccc12,i,12.6µM,i,?,i
O=C(Cc1ccccc1F)Nc1cc(S(=O)(=O)N2CCOCC2)ccc1N1CCCC1,i,i,i,nt,i
O=C1CC(c2cccc(Br)c2)c2cc3c(cc2N1)CCC3 (configuration not stated),?,i,i,i,i
O=C(NNc1cc(Cl)ccc1Cl)C1CCC1,i,i,i,i,i
CCN(CC)C(=O)CNc1nnnn1-c1ccccc1,nt,nt,i,nt,nt
Cc1cc(C)c2c(n1)sc1c(=O)n(-c3cc(Cl)ccc3C)nnc12,nt,i,i,nt,i
CC(=O)c1ccc(OCc2cc(C(=O)NC(C)c3cnn(C)c3)no2)cc1 (configuration not stated),i,i,i,i,i
COc1ccc([C@H]2CC(=O)C=C(c3ccc(NC(C)=O)cc3)C2)cc1OC,i,i,i,i,i
CCOC(=O)[C@@]12CCC3=C1N(CCC3)C(=O)[C@H](CC(=O)N1CCC(c3ccccc3)CC1)C2,nt,nt,i,nt,nt
CCOC(=O)c1[nH]c2ccc(C(=O)OC)cc2c1C(=O)OCC,i,i,i,i,i
CCCCCc1ccc(-c2ccc(/C=C/C(=O)O)cc2)nc1,?,i,nt,13µM,i
O=C1C=C(c2cccc(Cl)c2O)C[C@@H](c2ccc(Cl)cc2)C1,i,3.2µM,?,13µM,i
COc1cccc(N2CCN(C(=O)c3ccc(-c4ccccc4)cc3)CC2)c1,i,13µM,?,i,i
COc1ccccc1-c1cc2nc(NCCOc3ccccc3)ccn2n1,i,25.1µM,i,nt,i
Cc1ccc(NCc2cccn2-c2nnc(N3CCCCCC3)s2)cc1,i,i,i,nt,i
O=C(CSc1nc2ccccc2n1CC(=O)N1CCCC1)NCc1ccc2c(c1)OCO2,i,i,i,2.82µM,i
O=C(COc1ccccc1)Nc1nnc(-c2ccc(Cl)s2)o1,17.8µM,8.91µM,i,i,?
Cc1cccc(NC(=O)C2CCN(c3ncccn3)CC2)c1C,nt,nt,i,nt,nt
CCCCCCC(=O)N(O)C1CC(=O)N(c2ccc(Br)cc2)C1=O (configuration not stated),i,i,i,i,i
Cn1c(=O)c2nc(-c3ccccc3)c(-c3ccccc3)nc2n(C)c1=O,i,32µM,i,nt,i
COc1cc(/C=C2\SC(N3CCC(C)CC3)=NC2=O)ccc1O,i,11µM,i,i,i
O=C(C1CCN(S(=O)(=O)c2ccc3[nH]c(=O)oc3c2)CC1)N1CCCN(Cc2ccccc2)CC1,nt,nt,i,nt,nt
N#Cc1ccc(C2=CC(=O)C[C@H](c3ccc4c(c3)OCO4)C2)cc1,i,17.8µM,?,i,i
N#Cc1ccsc1NC(=O)C1CC(=O)N(Cc2ccccc2)C1 (configuration not stated),i,i,i,i,i
